From PubChem BioAssay AID504329 (Southern Research Specialized Biocontainment Screening …, 2011)
Screen size: about 340,000 compounds; about 1,000 (0.29%) were called active. A selection follows. Entries with a potency or affinity are not part of this list. A number with no mark means an inactive call. Cut-off read from the data, not from the text of the source: inconclusive = inhibition above about 27% without an active follow-up result; inactive = below that.

assay: NS1A inhibition, H1N1 influenza, cell based functional assay (AID 504329); conditions: percent inhibition, at 12.5 µM, hits give high values

Row | Compound | inhibition [%]
1 | O=C(NCCc1ccc2c(c1)OCCO2)c1ccc([N+](=O)[O-])cc1Cl | -0.08
2 | O=C(CSc1nnnn1-c1ccc2c(c1)OCO2)NCc1ccccc1 | 0.06
3 | CCCCOc1c(Br)cc(CNCCCN2CCOCC2)cc1OC | 1.13
4 | Cc1ccc(CNc2cc(C(=O)O)ccc2C)s1 | 14.2
5 | O=C(NCc1ccccc1F)C1CCCN1S(=O)(=O)c1ccc(F)cc1 (stereo not given) | 4.5
6 | O=C(O)c1cccc(NC(=O)c2ccccc2NC(=O)c2ccco2)c1 | -7.51
7 | CN(C)/C=C(\C(=O)c1cccc(Cl)c1)c1nnnn1-c1ccccc1 | -1.13
8 | Nc1ccc(C(=O)C(=O)c2ccc(N)cc2)cc1 | 1.62
9 | N=C(N)c1ccc(N)cc1 | 2.89
10 | CCOC(=O)c1cc(CC)sc1NC(=O)CC1SC(N)=NC1=O (stereo not given) | -8.66
11 | Cc1ccc(S(=O)(=O)Cn2nnnc2C(CC(C)C)N2CCN(C3CCCC3)CC2)cc1 (stereo not given) | -5.05
12 | COc1cc(C(=O)N/N=C(\Cc2ncc[nH]2)c2ccccc2)cc(OC)c1OC | -5.85
13 | COc1ccc(C(=O)N/N=C(\Cc2ncc[nH]2)c2ccccc2)cc1 | 1.55
14 | CN(CC(=O)Nc1ccccc1Cl)C(=O)COC(=O)c1ccc(-c2ccc(O)cc2)cc1 | -4.29
15 | CCC(=O)Nc1ccc(C(=O)N/N=C/c2c(C)[nH]c3ccccc23)cc1 | 10.2
16 | CC(CNC(=O)c1cc(COc2c(F)cccc2F)on1)Oc1cccnc1 (stereo not given) | 5.51
17 | O=C(NNC(=S)NC(=O)c1cccnc1)c1ccc(F)cc1 | 3.02
18 | COc1ccc(/C=C/C(=O)NC(=S)NNC(=O)c2cnccn2)cc1 | 22
19 | O=C(NNC(=S)NC(=O)c1ccc(F)cc1)c1ccncc1 | -6.57
20 | O=C(NNC(=S)NC(=O)c1cccnc1)c1ccc(Cl)cc1 | -8.92

Row | Compound | inhibition [%]
21 | O=C(/C=C/c1ccccc1)NC(=S)NNC(=O)c1cccnc1 | 11.7
22 | O=C(NNC(=O)c1cnccn1)c1ccc(Cl)cc1 | -1.07
23 | CSc1nsc(SCC(=O)N2CCCc3ccccc32)n1 | -4.75
24 | COc1ccc(NC(C)=O)c2nc(C)c(C)nc12 | 2.97
25 | CC1(C)OC(c2ccccc2)=C/C(=C/C=Nc2ccccc2)O1 | -14.7
26 | CC1(C)OC(c2ccccc2)=C/C(=C/C=C2C(=O)NC(=O)NC2=O)O1 | 22.3
27 | CCN(CC)C(=O)Oc1cc(=O)n2c3c(cccc13)CCC2 | 2.43
28 | Cc1cc(C(=O)Nc2ccc3c(c2)OCO3)no1 | 6.49
29 | O=C(COc1ccc(Cl)cc1Br)OCC(=O)c1ccc[nH]1 | -4.26
30 | COc1cc(C2SCC(=O)Nc3c2c(=O)[nH]n3C2CCCCCC2)cc(OC)c1OC (stereo not given) | 3.42
31 | N#Cc1ccccc1OCC(=O)Nc1ccccc1C(=O)NC1CC1 | -6.65
32 | COc1cc([N+](=O)[O-])cc(/C=N/NC(=O)Cn2nc(C)cc2C)c1O | -28.6
33 | O=C(Cn1nc2ccccc2n1)N/N=C/c1cc(Cl)cc([N+](=O)[O-])c1O | 17.6
34 | CCOC(=O)c1c(C)[nH]c(C(=O)N/N=C\c2ccccc2O)c1C | 0.86
35 | O=C(Cn1nnc(-c2ccccc2)n1)N/N=C/c1cc([N+](=O)[O-])ccc1O | 0.1
36 | Cc1cc(C)n(CC(=O)N/N=C/c2cc(Br)cc([N+](=O)[O-])c2O)n1 | 15.4
37 | Cc1cc(C)n(CC(=O)N/N=C/c2cccc([N+](=O)[O-])c2)n1 | 4.33
38 | CCOC(=O)c1c(C)[nH]c(C(=O)N/N=C\c2ccccc2Cl)c1C | 1.32
39 | COc1cc([N+](=O)[O-])cc(/C=N/NC(=O)Cn2nccc2C)c1O | 13.5
40 | COc1ccc(NC(=S)N(CCO)Cc2ccccc2)cc1 | 1.27

Row | Compound | inhibition [%]
41 | CN(C(=O)c1cncc(Br)c1)C1C2CC3CC(C2)CC1C3 (stereo not given) | 0.5
42 | O=C(COC(=O)C1CCC1)Nc1cc(S(=O)(=O)N2CCCCC2)ccc1Cl | 3.86
43 | O=C(c1cc(C2CC2)nn1-c1ccccc1)N1CCN(c2ncc(C(F)(F)F)cc2Cl)CC1 | -6.87
44 | CCc1ccccc1NCC(=O)Nc1ccccc1C(=O)OC | -3.34
45 | Cc1c(C)c2ccc(OCC(=O)c3ccccc3)cc2oc1=O | -16.6
46 | CC(=O)Nc1ccc(S(=O)(=O)N2CCN(CCc3ccccc3)CC2)cc1 | 0.26
47 | Nc1ccccc1N=Cc1c(O)n(CCC2=CCCCC2)c(=O)[nH]c1=O | -8.66
48 | COC(CNC(=O)C1CCCN(S(=O)(=O)c2c(C)noc2/C=C/c2cccs2)C1)OC (stereo not given) | 9.65
49 | O=C(OCc1ccccc1)N1CCC2CC1c1cc(-c3ccccc3)ccc12 (stereo not given) | -8.29
50 | CCOc1cccc(CN2CCCC(CNC(=O)c3cccc(OC)c3OC)C2)c1 (stereo not given) | 0.84
51 | COc1ccc(CCNC(=O)COC(=O)c2cc(S(=O)(=O)N3CCCC3)ccc2O)cc1 | -7.2
52 | C=CCCN(C(C(=O)OC)C(C)C)S(=O)(=O)c1ccccc1Br (stereo not given) | -12.7
53 | O=C(N/N=C/c1cc([N+](=O)[O-])ccc1O)C1CC1 | 4.39
54 | Cc1ccc(C)c(NC(=O)CCC(=O)N/N=C/c2cc([N+](=O)[O-])ccc2O)c1 | 8.85
55 | COc1ccc(Br)cc1/C=N/NC(=O)Cn1nnnc1N | 0.27
56 | Cc1ccc(NC(=O)CCC(=O)N/N=C/c2cc([N+](=O)[O-])ccc2O)cc1 | -7.13
57 | O=C(N/N=C/c1cc([N+](=O)[O-])ccc1O)Nc1ccccc1 | -0.02
58 | Cc1ccccc1NC(=O)CCC(=O)N/N=C/c1cc([N+](=O)[O-])ccc1O | 10.1
59 | CN1CCN(CCC(=O)N/N=C/c2cc([N+](=O)[O-])ccc2OC(F)F)CC1 | -8.9
60 | Nc1nnnn1CC(=O)N/N=C/c1cc([N+](=O)[O-])ccc1Cl | -6.51
